{
  "source": "PubChem BioAssay AID1347156",
  "about": "(National Center for Advancing Translational Sciences (NCATS), 2019)",
  "note": "Results filed as inconclusive are left out. The source made the active and inactive calls. Calls come from the whole dose curve; as a rule, active = well fitted cell-killing curve with a large enough effect; inconclusive = small, poorly fitted or top-dose-only effect; inactive = flat fitted curve, though single readings scatter. Potency is the fitted concentration of half-maximal effect.",
  "data": [
    {"assay": "DAPI mCherry counterscreen qHTS for Zika virus inhibitors; note: nearly all actives have a fitted effect of over 55% in size", "details": "Vero cells, DAPI nuclear count cytotoxicity, imaging 48-72 h, infected with Zika reporter virus, MOI 1; series mostly up to 32.6 µM", "summary_of_the_method": "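Imaging read-out after fixation and Hoechst nuclear staining: percent infection from mCherry-positive cells (above 3 SD of negative controls) and nuclear counts. Setup: Vero cells pre-plated overnight, compound added, infected with ZIKV-mCherry (MOI 1), 48-72 hrs, 37 degrees C.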", "values": [
      {"smiles": "CCOc1ccc(C(=O)Nc2cccc(C(=O)OCc3cc(=O)n4nc(C5CC5)sc4n3)c2)cc1", "Potency": "11.2 µM (active)"},
      {"smiles": "COc1cc(-c2ccc(N=Nc3ccc4c(S(=O)(=O)O)cc(S(=O)(=O)O)c(N)c4c3O)c(OC)c2)ccc1N=Nc1ccc2c(S(=O)(=O)O)cc(S(=O)(=O)O)c(N)c2c1O", "Potency": "inactive"},
      {"smiles": "Cc1nc(N=Nc2cc(S(=O)(=O)O)c3cc([N+](=O)[O-])cc(S(=O)(=O)O)c3c2)c(COP(=O)(O)O)c(C=O)c1O", "Potency": "inactive"},
      {"smiles": "CN(Cc1ccc(C(=O)O)cc1)c1ccc(OCc2c(-c3c(Cl)cccc3Cl)noc2C2CC2)nc1C(F)(F)F", "Potency": "15.8 µM (active)"},
      {"smiles": "CC[C@H](C)[C@H]1O[C@]2(CC[C@@H]1C)C[C@@H]1C[C@@H](C/C=C(\\C)[C@@H](O[C@H]3C[C@H](OC)[C@@H](O[C@H]4C[C@H](OC)[C@@H](O)[C@H](C)O4)[C@H](C)O3)[C@@H](C)/C=C/C=C3\\CO[C@@H]4[C@H](O)C(C)=C[C@@H](C(=O)O1)[C@]34O)O2", "Potency": "8.91 µM (active)"},
      {"smiles": "O=C(O)c1ccc(NC(=O)c2cn(-c3ccccc3)nc2-c2ccc(Br)cc2)cc1", "Potency": "35.5 µM (active)"},
      {"smiles": "CCOc1ccc(-c2cc(NC(=O)c3c(F)cccc3F)c(C(=O)O)s2)cc1", "Potency": "5.01 µM (active)"},
      {"smiles": "COc1ccc(Cl)c(Nc2nc3ccccc3nc2NS(=O)(=O)c2cccc(NC(=O)C(C)(C)N)c2)c1", "Potency": "22.4 µM (active)"},
      {"smiles": "C/C(=C\\CC/C(C)=C/CC[C@]1(C)CCc2cc(O)cc(C)c2O1)CC/C=C(\\C)C(=O)O", "Potency": "14.1 µM (active)"},
      {"smiles": "O=c1c(O)c(-c2ccc(O)cc2O)oc2cc(O)cc(O)c12", "Potency": "inactive"},
      {"smiles": "Cc1cc(OCCCc2c(C(=O)O)n(Cc3cccnc3)c3c(-c4c(COc5ccc(N6CCN([S+](C)(=O)[O-])CC6)cc5)nn(C)c4C)cccc23)cc(C)c1Cl", "Potency": "14.1 µM (active)"},
      {"smiles": "COc1cc(C2Nc3ccccc3-c3nnc(SCc4ccc(Cl)cc4)nc3O2)ccc1OCC(=O)O", "note": "(centres undefined)", "Potency": "inactive"},
      {"smiles": "CC(C)(C)Sc1c(CC(C)(C)C(=O)O)n(Cc2ccc(Cl)cc2)c2ccc(OCc3ccc4ccccc4n3)cc12", "Potency": "35.5 µM (active)"},
      {"smiles": "Cc1c(C2(c3cc(C(C)C)c(O)c(Br)c3C)OS(=O)(=O)c3ccccc32)cc(C(C)C)c(O)c1Br", "Potency": "inactive"},
      {"smiles": "O=C1c2c(O)ccc([N+](=O)[O-])c2C(=O)c2c([N+](=O)[O-])ccc(O)c21", "Potency": "39.8 µM (active)"},
      {"smiles": "CC(C)c1cc(C(C)C)c(CC(=O)NS(=O)(=O)Oc2c(C(C)C)cccc2C(C)C)c(C(C)C)c1", "Potency": "10 µM (active)"},
      {"smiles": "COc1cc(/C=C(\\C#N)C(=O)Nc2nnc(C(F)(F)F)s2)ccc1OCc1ccc(C(F)(F)F)cc1C(F)(F)F", "Potency": "7.08 µM (active)"},
      {"smiles": "COc1ccc(/C=C(\\C#N)c2nc(-c3cc4c(ccc5ccccc54)oc3=O)cs2)cc1O", "Potency": "1 µM (active)"},
      {"smiles": "Cc1cc(C(C#N)c2ccc(Cl)cc2)c(Cl)cc1NC(=O)c1cc(I)cc(I)c1O", "note": "(centres undefined)", "Potency": "8.91 µM (active)"},
      {"smiles": "CC(C)c1cccc2c(-c3ccccc3)cc(-c3ccc(-c4ccc(C(=O)O)cc4)[nH]3)nc12", "Potency": "25.1 µM (active)"},
      {"smiles": "COC(=O)c1ccc([C@H]2Nc3ccc(S(=O)(=O)Nc4ccc(C)cc4)cc3[C@H]3C=CC[C@H]32)cc1", "Potency": "inactive"},
      {"smiles": "CCOC(=O)c1ccc(Nc2nc3ccccc3nc2NS(=O)(=O)c2ccc(Cl)cc2)cc1", "Potency": "7.94 µM (active)"},
      {"smiles": "CCN(Cc1cccc(S(=O)(=O)O)c1)c1ccc(C(=C2C=CC(=[N+](CC)Cc3cccc(S(=O)(=O)O)c3)C=C2)c2ccccc2S(=O)(=O)[O-])cc1", "Potency": "inactive"},
      {"smiles": "COc1cc(C(=O)NS(=O)(=O)c2ccccc2C)ccc1Cc1cn(C)c2ccc(NC(=O)OC3CCCC3)cc12", "Potency": "35.5 µM (active)"},
      {"smiles": "CC1(C)CCC(C)(C)c2cc3c(cc21)Sc1ccccc1N=C3c1ccc(C(=O)O)cc1", "Potency": "8.91 µM (active)"},
      {"smiles": "CCCCCCCCc1ccc(CCC(N)(CO)CO)cc1", "Potency": "10 µM (active)"},
      {"smiles": "O=C(O)CSc1nc2ccc(NC(=O)COc3ccc(Cl)cc3)cc2s1", "Potency": "inactive"},
      {"smiles": "CC(C)c1ccc2c(c1)c(SC(C)(C)C)c(CC(C)(C)C(=O)O)n2Cc1ccc(Cl)cc1", "Potency": "11.2 µM (active)"},
      {"smiles": "N#Cc1ccc(N2N=C3c4ccc(C(=O)O)cc4CC[C@@H]3[C@@H]2C2CCCC2)cc1Cl", "Potency": "4.47 µM (active)"},
      {"smiles": "N#C/C(=C\\c1ccc(-c2ccc(Cl)c(C(=O)O)c2)o1)c1nc2ccccc2[nH]1", "Potency": "inactive"},
      {"smiles": "CCN(Cc1cccc(S(=O)(=O)O)c1)c1ccc(C(=C2C=CC(=[N+](CC)Cc3cccc(S(=O)(=O)O)c3)C=C2)c2ccc(O)cc2S(=O)(=O)O)cc1", "Potency": "inactive"},
      {"smiles": "Cc1ccc(C(=O)Nc2ccc(S(=O)(=O)O)c3cc(S(=O)(=O)O)cc(S(=O)(=O)O)c23)cc1NC(=O)c1cccc(NC(=O)Nc2cccc(C(=O)Nc3cc(C(=O)Nc4ccc(S(=O)(=O)O)c5cc(S(=O)(=O)O)cc(S(=O)(=O)O)c45)ccc3C)c2)c1", "Potency": "inactive"},
      {"smiles": "Nc1c(S(=O)(=O)O)cc(Nc2ccc(Nc3nc(Cl)nc(Nc4ccc(S(=O)(=O)O)cc4)n3)c(S(=O)(=O)O)c2)c2c1C(=O)c1ccccc1C2=O", "Potency": "inactive"},
      {"smiles": "CC1CCN(C(c2ccc(F)cc2)c2ccc(C(C)C(=O)O)cc2-c2ccc(C(F)(F)F)cc2)CC1", "note": "(centres undefined)", "Potency": "8.91 µM (active)"}
    ]}
  ]
}
